Molecules are shown by their SMILES. In all, about 360,000 compounds went through this assay and about 1,700 (0.47%) were called active. Another 2% or so got no clear call; they are omitted. The entries come from a sample that favours actives as a whole. A number with no mark means an inactive call. Calls come from the whole dose curve; as a rule, active = well fitted inhibition curve with a large enough effect; inconclusive = small, poorly fitted or top-dose-only effect; inactive = no such curve, though single readings can be large or run the other way.
% is set by controls: 0 for no effect and ±100 for the full control effect; potency is the fitted concentration of half-maximal effect.

Chain of Bifunctional 3'-5' exonuclease/ATP-dependent helicase WRN (Homo sapiens) (Q14191 whole entry, looked up): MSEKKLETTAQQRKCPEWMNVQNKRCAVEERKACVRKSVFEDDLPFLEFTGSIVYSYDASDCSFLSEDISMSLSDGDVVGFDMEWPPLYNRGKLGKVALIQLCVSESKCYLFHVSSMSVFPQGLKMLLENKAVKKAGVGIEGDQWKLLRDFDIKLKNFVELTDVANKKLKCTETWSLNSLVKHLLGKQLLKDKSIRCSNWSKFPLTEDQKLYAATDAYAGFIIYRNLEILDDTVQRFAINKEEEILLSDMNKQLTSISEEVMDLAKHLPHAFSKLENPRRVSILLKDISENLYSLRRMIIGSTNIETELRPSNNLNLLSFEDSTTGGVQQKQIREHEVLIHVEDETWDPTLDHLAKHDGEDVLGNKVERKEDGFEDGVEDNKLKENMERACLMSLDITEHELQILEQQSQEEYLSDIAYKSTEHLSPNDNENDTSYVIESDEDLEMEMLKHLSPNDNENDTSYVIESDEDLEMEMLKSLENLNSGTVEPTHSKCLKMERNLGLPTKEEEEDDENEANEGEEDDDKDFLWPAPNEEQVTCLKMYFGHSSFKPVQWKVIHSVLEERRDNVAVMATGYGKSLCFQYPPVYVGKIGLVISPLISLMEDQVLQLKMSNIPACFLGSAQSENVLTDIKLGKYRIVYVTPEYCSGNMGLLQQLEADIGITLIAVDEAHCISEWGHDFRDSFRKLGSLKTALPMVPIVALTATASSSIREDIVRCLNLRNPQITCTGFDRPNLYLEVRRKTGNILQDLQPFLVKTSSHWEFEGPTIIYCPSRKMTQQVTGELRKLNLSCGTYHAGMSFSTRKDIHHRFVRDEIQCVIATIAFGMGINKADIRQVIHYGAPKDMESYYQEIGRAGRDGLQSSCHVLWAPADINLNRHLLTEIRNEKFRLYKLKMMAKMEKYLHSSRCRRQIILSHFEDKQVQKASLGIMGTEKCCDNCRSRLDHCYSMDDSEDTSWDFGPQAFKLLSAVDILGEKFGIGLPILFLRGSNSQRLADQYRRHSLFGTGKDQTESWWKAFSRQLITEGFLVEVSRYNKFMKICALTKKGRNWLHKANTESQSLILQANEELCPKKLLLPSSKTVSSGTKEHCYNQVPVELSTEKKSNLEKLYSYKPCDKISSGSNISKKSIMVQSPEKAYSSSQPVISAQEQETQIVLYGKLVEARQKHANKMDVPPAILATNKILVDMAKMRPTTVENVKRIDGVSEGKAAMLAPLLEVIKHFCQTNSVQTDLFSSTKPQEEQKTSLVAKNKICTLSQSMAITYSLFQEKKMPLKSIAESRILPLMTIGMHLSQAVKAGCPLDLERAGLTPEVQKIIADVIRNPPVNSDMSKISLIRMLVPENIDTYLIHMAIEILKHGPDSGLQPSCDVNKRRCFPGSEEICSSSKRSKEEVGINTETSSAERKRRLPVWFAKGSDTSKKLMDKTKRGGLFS

This assay has as its target Bifunctional 3'-5' exonuclease/ATP-dependent helicase WRN (Homo sapiens) (UniProt Q14191). Kind of assay: qHTS for Inhibitors of WRN Helicase. Note: nearly all actives have a fitted effect of over 55% in size. The note with it: WRN helicase unwinding, fluorescent forked duplex, kinetic; series mostly up to 114 µM; activity change, negative = inhibition: at the top concentration. The procedure, abridged:
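Kinetic fluorescence helicase assay: unwinding of a quenched forked DNA duplex (100 nM final) with 2 mM ATP final raises red fluorescence (525/598 nm). Compounds sat 15 min at room temperature with 20 nM WRN beforehand.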
A general note: Quantitative high-throughput screening tests each substance at several concentrations.
Turning to `COc1ccc(OC)c(/C=N/NC(=O)c2ccc[n+](CC(=O)c3ccccc3)c2)c1`, the “activity change, negative = inhibition” value was -1.88%. On the same count and under the same terms, the result for `O=C(c1ccccc1)c1ccc(OC(=O)N2CCCC2)cc1` reads 1.88%; that for `Cc1cc(C)c(S(=O)(=O)c2ccccc2)c(OC(=O)c2c(F)cccc2Cl)n1`, -13.3%. For the compound `O=C1C=CC(=O)N1c1ccc(N2CCCCC2)cc1`, the Potency was 39.8 µM (active). Regarding `CN(C)c1nc(Nc2ccc(Cl)c(Cl)c2)nc(N(C)C)n1`, the Potency was 79.4 µM (active).

As to `O=C(OC12CC3CC(CC(C3)C1)C2)c1ccc(NCc2cc(O)ccc2O)cc1`, the “activity change, negative = inhibition” value is -8.66%.

Regarding `Cc1cccc(C(=O)NNC(=O)CSc2nnc(C(C)C)n2C)c1`, the “activity change, negative = inhibition” value is -22%. Take `O=C(c1ncn2c1c(=O)[nH]c1ccccc12)N1CCc2ccccc2C1`: the “activity change, negative = inhibition” value was 2.79%.

For `CC1CN(C(=O)c2ccccc2NS(=O)(=O)c2cccc([N+](=O)[O-])c2)CC(C)O1` (stereo unspecified), the “activity change, negative = inhibition” value is -20.5% [at 57.1 µM]. Turning to `N#Cc1c(-c2cccs2)nc(SCC(=O)c2ccc(Br)cc2)[nH]c1=O`, the Potency was 50.1 µM (active). `CC(C)C1N=C2c3ccccc3N=C(SCC(=O)c3ccc(O)c(O)c3)N2C1=O` (stereo unspecified): the Potency is 17.8 µM (active). Still for that read-out and setting: for `C=C(C)C(=O)Nc1cccc(C2=NOC3(C2)C[C@H](C(N)=O)N(C(=O)C(c2ccccc2)c2ccccc2)C3)c1` (stereo partly specified) the value was 50.1 µM (active). As to `CN(Cc1c(F)cccc1Cl)S(=O)(=O)c1cccs1`, the “activity change, negative = inhibition” value was -5.6%. Same read-out and setting: for `CC(=O)Nc1ccc(Nc2c([N+](=O)[O-])cc(S(C)(=O)=O)cc2[N+](=O)[O-])cc1` the value was -3.38%; for `COC(=O)[C@@]12C[C@@H](CC(=O)N3CCC(c4ccccc4)CC3)C(=O)N(Cc3ccccc3)C1=CCC(C)(C)C2`, -4.93%. Still for that read-out and setting: for `COC1=CCC2([N+](=O)[O-])CN(CC(=O)O)CC1([N+](=O)[O-])C2` (stereo unspecified) the value was -3%.

As for `N#C/C(=C\C1=C(N2CCOCC2)C(=C\c2ccccc2)/CC1)C(=O)Nc1ccccc1F`, the Potency is 15 µM (active). Consider `S=c1[nH]nc(-c2cc(-c3ccccc3)n[nH]2)n1/N=C/c1c2ccccc2cc2ccccc12`, for which the Potency is 50.1 µM (active).

In the case of `C[N+](C)(CCCCCC[N+](C)(C)CCCN1C(=O)c2cccc3cccc(c23)C1=O)CCCN1C(=O)c2cccc3cccc(c23)C1=O`, the Potency was 44.7 µM (active).

Turning to `CCCNC(=O)C1(C)CCCN(Cc2cccc(C(F)(F)F)c2)C1` (stereo unspecified), the “activity change, negative = inhibition” value was 1.01%. In the case of `COc1c(Br)cc2c(C)c(C(=O)N3CCOCC3)oc2c1Br`, the “activity change, negative = inhibition” value is -1.91%. Regarding `CC(C)CCN1C(=O)c2ccc(C(=O)Nc3cccc(S(N)(=O)=O)c3)cc2C1=O`, the “activity change, negative = inhibition” value is -16.1%.

On to `NCCN1CCN2C(=O)CN(C(=O)c3ccccc3)CC12` (stereo unspecified), for which the “activity change, negative = inhibition” value is -9.08%. As to `O=C(N/N=C/c1ccco1)c1ccc(NC(=O)C2CC2)cc1`, the “activity change, negative = inhibition” value is -6.2%.

With `O=c1nc2s/c(=C\c3ccco3)c(=O)n2nc1Cc1ccccc1`, the Potency was 35.5 µM (active). Regarding `Cc1ccc2nc(-c3ccncc3)cc(C(=O)Nc3ccc(OC(F)F)cc3)c2c1`, the Potency was 44.7 µM (active). Turning to `O=C(NNc1c2ccccc2nc2ccccc12)c1cc2ccccc2cc1O`, the “activity change, negative = inhibition” value was -16.5% [at 57.1 µM]. On the same count and under the same terms, for `COc1ccc(C(O)c2nc(-c3ccc(OC)nc3)cs2)cc1` (stereo unspecified) the value was -0.589%. Still for that read-out and setting: the result for `COc1cc(/C=N/NC(=O)c2cccnc2)ccc1OC(=O)c1cccc(Br)c1` reads -19.9%. Turning to `Cc1ccccc1NC(=O)CN1C(=O)N/C(=C\c2cccn2-c2cccc(C(=O)O)c2)C1=O`, the Potency is 10.6 µM (active). For `COc1ccc(OC(C)C(=O)Nc2cccnc2)cc1` (stereo unspecified), the “activity change, negative = inhibition” value was 2.46%. Consider `COc1cccc(NCCC(=O)c2cccc([N+](=O)[O-])c2)c1`, for which the “activity change, negative = inhibition” value is -18%.

For the compound `O=c1[nH]oc(O)c1-c1ncc(C(F)(F)F)cc1Cl`, the “activity change, negative = inhibition” value was -5.42%.

For `COC(=O)[C@@]12C[C@@H](CC(=O)NCc3cccc(C(F)(F)F)c3)C(=O)N(Cc3ccco3)C1=CCC(C)(C)C2`, the “activity change, negative = inhibition” value is -8.06%. Still for that read-out and setting: the result for `CCc1noc(C)c1C(=O)Oc1ccc(N(C)S(=O)(=O)c2ccc(C)c(C)c2)cc1` reads 3.71%. Regarding `CC1CCCN(C(=O)c2ccc3c(c2)C(=O)N(CCC2=CCCCC2)C3=O)C1` (stereo unspecified), the “activity change, negative = inhibition” value is 0.2%. On the same count and under the same terms, for `Cc1ccc(S(=O)(=O)NCCC(=O)NNC(=O)C2COc3ccccc3O2)cc1` (stereo unspecified) the value was 1.81%. For the compound `C=CCN(N=Nc1cccc([N+](=O)[O-])c1)c1cccc([N+](=O)[O-])c1`, the “activity change, negative = inhibition” value is -5.96%.

For the compound `O=C(Cc1ccc([N+](=O)[O-])cc1)N/N=C/c1ccco1`, the “activity change, negative = inhibition” value was 2.17%. The same measure, in the same setting: for `COc1ccc2ccn(C)c2c1` the value was -28.2%.

Turning to `CC(C(=O)NC1CCS(=O)(=O)C1)N1C(=O)/C(=C/c2ccc(Cl)cc2)SC1=S` (stereo unspecified), the “activity change, negative = inhibition” value was -8.03%. Still for that read-out and setting: the result for `CC(C)OC(=O)c1ccc(NCc2cc(O)ccc2O)cc1Cl` reads -17%.

`Cc1ccccc1N/C(SCc1ccc(Cl)cc1)=C(/C#N)C(N)=O`: the “activity change, negative = inhibition” value was -14.6%. The same measure, in the same setting: for `COc1cccc(CNC(=O)[C@@H]2CCCN2C(=O)[C@@H]2CCCN2C(=O)c2ccccc2)c1` the value was -0.0408%; for `CCCCSc1nnc2c(n1)OC=Nc1ccccc1-2`, 1.18%; for `COCCN(Cc1cc2cc3c(cc2nc1Cl)OCO3)C(=O)c1cccc(C)c1`, 6.25%.

Regarding `CC(=O)NC(c1ccccc1)c1nc(-c2cccc(C(C)C)c2)cs1` (stereo unspecified), the “activity change, negative = inhibition” value was -6.85%.

With `CCC1(c2ccccc2)NC(=O)N(CC(=O)c2ccc3c(c2)OCO3)C1=O` (stereo unspecified), the “activity change, negative = inhibition” value was -8.83%. Same read-out and setting: for `CN1C=CC=C/C1=C1\SC(=S)N(Cc2ccccc2)C1=O` the value was -16.5%; for `C/C=C\C=C\C(=O)N1CC2(CC(c3cccc(NC(=O)/C(C)=C\C)c3)=NO2)C[C@H]1C(N)=O` (stereo partly specified), -13.3% [at 11.6 µM]. As for `Cc1cc2nc3n(c2cc1C)CC1CC(C(=O)NCCC(C)C)N(C)C31` (stereo unspecified), the “activity change, negative = inhibition” value is 8.32%.

For the origin of these results see PubChem BioAssay AID651768 (National Center for Advancing Translational Sciences (NCATS), 2012).
